Screening results: PubChem BioAssay, National Center for Advancing Translational Sciences (NCATS)
DT40 TDP1 CPT: growth inhibition of DT40 Tdp1-/-;hTDP1 cells with camptothecin (screen for TDP1 inhibitors). chicken DT40 Tdp1-/-;hTDP1 cells + 20 nM CPT, ATP luminescence, 48 h. Potency, µM (series often up to 46.2 µM), usual class: inhibitors. 420,000 compounds, 12% hits; also: nearly all actives have a fitted effect of over 55% in size
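Chicken DT40 Tdp1-/- cells complemented with human TDP1, 400 cells/well, exposed to compounds plus 20 nM camptothecin for at least 48 h at 37 C; viability read as ATP content by CellTiter-Glo luminescence.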
ELG1 repair inh: blocks ELG1-dependent DNA repair in HEK293T cells; HEK293T ELG1-luciferase reporter, luminescence, 16 h; DNA damage induced by 5-fluorouridine; Potency, µM (titrated, usually from 46.1 µM), most hits filed as inhibitors; 330,000 compounds, 2.3% hits; AID 504467; also: nearly all actives have a fitted effect of over 55% in size
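Step one: seed 2,000 cells per well. Step two: pin-transfer compound or DMSO alongside 5-fluorouridine. Step three: incubate 16 hr, 37 °C, 5% CO2. Step four: add ONE-Glo, wait 30 min, read luminescence.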
HT1080NT lethal: kills 2HG-producing HT-1080-NT fibrosarcoma cells; HT-1080-NT fibrosarcoma viability, CellTiter-Glo ATP luminescence, 48 h; Potency, µM (doses to about 46.1 µM), usual class: cytotoxic; 360,000 compounds, 1.6% hits;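 also: NT is the 2HG producing partner of a matched IDH1 knockdown line; nearly all actives have a fitted effect of over 55% in size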
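Viability of the 2HG-overproducing fibrosarcoma line after 48 hours of compound exposure at 37 degrees C was determined by luminescence with CellTiter-Glo, and concentration-effect curves were then fitted and categorized.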
HT1080 IDH1KD tx: HT-1080 IDH1 knockdown cell toxicity (counter line) | HT-1080 IDH1 knockdown viability, ATP luminescence, 48 h | Potency, µM (highest dose often 46.1 µM), actives largely listed as cytotoxic | 360,000 compounds, 2% hits | AID 686971
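IDH1KD HT-1080 cells, 750/well, RPMI + 5% FBS; compound pinned after 2 h settling; 48 h, 37 °C; CellTiter-Glo luminescence; % activity normalised to DMSO and no-cell wells; curves fitted, classed by r2 and efficacy.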
TDP1 cell noCPT: qHTS for Inhibitors of human tyrosyl-DNA phosphodiesterase 1 (TDP1): qHTS in cells in absence of CPT. DT40 Tdp1-/- hTDP1 cells, no CPT, ATP luminescence, 48 h. Potency, µM (series often up to 46.2 µM), most hits filed as inhibitors. 420,000 compounds, 15% hits. AID 686978, 2013; also: nearly all actives have a fitted effect of over 55% in size
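Chicken DT40 Tdp1-/- cells stably complemented with human TDP1 were seeded at 400 cells/well with DMSO in place of 20 nM camptothecin. After compound pinning, cells grew at least 48 hr at 37 °C; viability read by CellTiter-Glo luminescence.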
IL-1B inflam inh: inhibitors of inflammasome signaling (IL-1 beta secretion); THP-1 LPS/ATP IL-1B secretion, AlphaLISA, 16 h; stronger effect = lower value; activity change, % at 57.5 µM; AID 743279; 360,000 compounds, 4.7% hits; in the data active = activity change below about -50%; inconclusive = mostly about -30% to -49%
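THP-1 cells pretreated 1 hr with compounds (up to 57.5 uM final), then stimulated with LPS (250 ng/mL final) plus ATP (1.25 mM final); secreted IL-1B measured by AlphaLISA after 16 hr, decreased signal indicating inhibition.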
Hits are given with their value; 0 = inactive; ? = inconclusive; - = no result given; [ ] = another dose, or the depositor's remark. Sampled rows, rich in hits. Any-hit rate of the full collection: about 19%. Unless noted, calls follow the shape of the dose curve; as a rule, active = well fitted curve in the direction sought with a large enough effect; inconclusive = small, poorly fitted or top-dose-only effect, or another doubt; inactive = no such curve, though single readings can be large; an effect the other way counts as inactive or inconclusive.

SMILES	DT40 TDP1 CPT	ELG1 repair inh	HT1080NT lethal	HT1080 IDH1KD tx	TDP1 cell noCPT	IL-1B inflam inh
Cc1cc(C(=O)Nc2ccc3[nH]ccc3c2)no1	0	?	0	0	0	0
COC(=O)Nc1ccc(S(=O)(=O)NC2CCS(=O)(=O)C2)cc1 (centres undefined)	0	0	0	0	0	0
CS(=O)(=O)c1ccccc1NC(=O)COc1ccccc1C(=O)Nc1ccccc1	11.2µM	-	0	0	11.2µM	-
CCN(CC)C(=O)c1ccc2c(=O)n(Cc3cccc(Br)c3)c(=S)[nH]c2c1	23µM	?	0	0	15µM	0
Cc1ccc(/C=C2\OC(=O)c3ccccc32)cc1	0	?	0	0	0	0
CCN(CC)S(=O)(=O)c1cccc(C(=O)/C=C2/N(C)c3ccccc3C2(C)C)c1	21µM	?	0	0	15µM	?
COc1ccc(-c2cc3nc(NCCCN(C)C)n(C)c(=O)c3s2)cc1OC	?	-	0	0	?	0
O=C(C[C@@H]1CC[C@H](NC(=O)c2ccc3c(c2)OCO3)[C@@H](CO)O1)NCc1ccc(F)cc1	?	-	0	0	12µM	0
Fc1ccccc1Cn1c2[n+](c3ccc(C(F)(F)F)cc31)CCCCC2	?	?	0	0	?	0
CC[n+]1c(/C=C/c2ccc(OC(C)=O)c(OC)c2)ccc2ccccc21	16µM	?	0	0	18µM	-85
COc1ccc(CCNCc2c(C(=O)O)c(C)n(Cc3ccccc3C)c2C)c(OC)c1	?	-	-	-	18.4µM	-
Cc1ccc(C(=O)N/C(=C\c2cccs2)c2nc3ccccc3[nH]2)cc1	16µM	0	0	0	?	0
O=C(Cn1c(=O)oc2cc(S(=O)(=O)N3CCCC3)ccc21)NCc1ccccn1	0	?	0	0	0	0
CCOC(=O)c1c(-c2ccccc2)oc2cc(CN(C)C)c(O)c(CN(C)C)c12	?	-	?	11µM	?	0
COc1ccc2[nH]c3c(=O)n(Cc4ccc(C(=O)N5CCCC5)cc4)c(=S)[nH]c3c2c1	?	?	0	0	?	0
CCCN1CNc2c(c(=O)[nH]c(=S)n2CCC)C1	0	-	0	0	0	-
C[C@H](CO)N1C[C@H](C)[C@@H](CN(C)S(=O)(=O)c2ccccc2F)Oc2ncc(C#Cc3cccnc3)cc2C1=O	?	-	0	0	15µM	0
O=C(c1ccc2c(Cl)c3c(nc2c1)CCCC3)N1CCN(c2ccc(F)cc2)CC1	21µM	?	0	0	18µM	0
Cc1[nH]c2ccccc2c1/C=N/n1cnnc1	0	?	0	0	0	0
C[C@H](CO)N1C[C@H](C)[C@@H](CN(C)CC2CCCCC2)Oc2c(NC(=O)CCC(F)(F)F)cccc2C1=O	21µM	0	?	0	15µM	0
CCn1c(=O)cc(OCC(=O)N2CCN(c3ccc(OC)cc3)CC2)c2ccccc21	21µM	-	-	-	0	-
O=c1cc(CN2CCN(c3ccccc3F)CC2)c2ccccc2o1	?	-	0	0	?	0
CCC(CC)C(=O)Nc1cc(OC)c(OC)cc1C(=O)O	16.4µM	0	0	0	18.4µM	0
Cc1nc(Nc2ccccc2C(F)(F)F)sc1C(=O)N(C)C	0	?	0	0	?	-52
O=C(O)c1ccc2c(=O)[nH]c(CCl)nc2c1	?	0	0	0	?	0
SMILES	DT40 TDP1 CPT	ELG1 repair inh	HT1080NT lethal	HT1080 IDH1KD tx	TDP1 cell noCPT	IL-1B inflam inh
O=C(COc1ccc(S(=O)(=O)N2CCOCC2)cc1Cl)NCC1CCCO1 (centres undefined)	0	0	0	0	0	0
CCOC(=O)c1oc2ccccc2c1CN1CC(C)OC(C)C1 (centres undefined)	0	0	0	0	0	0
COc1cc(CN2CCCC(C(=O)Nc3ccccc3Oc3cccnc3)C2)ccc1F (centres undefined)	?	0	0	0	16.4µM	0
COC(=O)C(Cc1ccccc1)NC(=S)NC(=O)c1ccccc1 (centres undefined)	?	0	0	0	18.4µM	0
OC(c1ccccc1)c1nc(/C=C/c2ccccc2)cs1 (centres undefined)	0	-	0	0	0	0
Cc1ccc(CNC(=O)Cn2nc(N3CCN(c4ccccc4)CC3)ccc2=O)cc1	0	-	-	-	?	-
FC(F)(F)c1cc(-c2ccccn2)nc2cc(-c3ccccc3)nn12	0	0	0	0	0	0
CNc1ncncc1-c1c(C)noc1C	?	-	-	-	0	-
Cc1[nH]c2ccccc2c1/C=N/NC(=S)NCc1ccccc1	?	0	0	0	?	0
C[C@H](O)[C@@H]1CN2CCc3c([nH]c4ccccc34)[C@@H]2C[C@@H]1N(C)C(=O)Nc1ccc(F)cc1	?	-	0	0	?	0
CCc1nc(SCC(=O)N2CCCCC2)c2c(=O)n(C)c(=O)n(C)c2n1	0	0	0	0	0	0
O=C(O)c1ccccc1CSc1nc2ccccc2[nH]1	0	?	0	0	0	0
CCc1ccccc1NC(=O)N1CCc2c([nH]c3ccccc23)C1c1ccc(C)cc1 (centres undefined)	16µM	-	-	-	15µM	-
COc1ccc(-c2nc3c4ccccc4ccn3c2Cc2ccsc2)cc1OC	?	-	?	?	?	0
c1ccc(-c2csc(Nc3cccnc3)n2)nc1	?	?	0	?	?	0
Cc1ccc(CS(=O)(=O)CCC(=O)NCc2ccccc2Cl)cc1	0	0	0	0	0	0
C=C(C)COc1ccc2c(C)c(CC(=O)OC)c(=O)oc2c1C	18.4µM	?	0	0	11.6µM	0
CC(=O)N1CCC2(CC1)CN(c1ccccn1)C2	0	-	-	-	?	-
CC(=O)c1ccc(N2CCN(S(=O)(=O)c3ccc4c5c3CC(=O)N5CC(C)S4)CC2)cc1 (centres undefined)	21µM	0	0	0	21µM	0
COc1ccc(-c2sc3ccc(N4CCOCC4)cc3c2C#CC(C)(C)O)cc1	21µM	0	0	0	9.2µM	0
Cc1cc(N/N=C/c2ccc(O)cc2O)nc(N2CCOCC2)n1	0	?	0	0	0	0
CCOC(=O)c1cnc2c(OC)cccc2c1N1CCN(c2ccccn2)CC1	?	?	0	0	16µM	-53
CN(C(=O)CSc1cn(CC(=O)N2CCCCCC2)c2ccccc12)c1ccccc1	?	-	-	-	18µM	-
COc1ccccc1N1CCN(c2ncnc3c2cnn3C)CC1	?	-	-	-	18µM	-
COc1ccc(NC(=O)c2nc(S(=O)(=O)Cc3ccc(C)cc3)ncc2Cl)cc1	16µM	-	-	-	2.1µM	-
Cc1nc(-n2nc(C)c(Cc3ccccc3Cl)c2C)sc1C(=O)N1CCC(C)CC1	0	-	-	-	0	-
